# Experimental data taken from article PMC7862700, “An all-to-all approach to the identification of sequence-specific readers for epigenetic DNA modifications on cytosine”.
# Experiments:
# Assay in all cases: DAPPL (digital affinity profiling via proximity ligation, sequencing); 10 mM Tris-HCl pH 7.5, 50 mM NaCl, 1 mM DTT, 4% glycerol, room temperature, 30 min; GST-TFs on glutathione beads, 16-mer random dsDNA library, 0.1% formaldehyde crosslink after washing; high values mean tight binding
# Conditions in all cases: protein: recombinant; tags: N-terminal GST; dsDNA, one strand shown
# GABPA = molecular target: T1, GABPA (Homo sapiens, UniProt Q06546 1-454)
# T1 sequence: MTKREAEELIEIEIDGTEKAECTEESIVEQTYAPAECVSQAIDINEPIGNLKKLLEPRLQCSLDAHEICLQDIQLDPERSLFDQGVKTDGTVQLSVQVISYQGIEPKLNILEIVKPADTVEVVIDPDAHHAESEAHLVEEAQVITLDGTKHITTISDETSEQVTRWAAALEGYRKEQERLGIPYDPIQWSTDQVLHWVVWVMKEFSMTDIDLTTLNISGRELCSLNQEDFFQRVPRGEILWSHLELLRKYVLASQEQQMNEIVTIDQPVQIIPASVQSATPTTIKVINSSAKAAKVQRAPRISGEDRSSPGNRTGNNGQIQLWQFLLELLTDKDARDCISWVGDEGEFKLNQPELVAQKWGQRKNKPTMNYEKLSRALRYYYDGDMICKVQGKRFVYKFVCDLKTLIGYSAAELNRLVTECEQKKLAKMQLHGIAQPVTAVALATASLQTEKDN
# Procedure, shortened: (§1)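 In yeast, human transcription factors were expressed with a GST fusion, then pulled down on glutathione beads and given DNA barcodes. Pooled with a tag-only sample, they were exposed to 200 nmole of a 16-mer random double-stranded DNA library (Tris/NaCl/DTT/glycerol buffer, room temperature, 30 min), washed, crosslinked with 0.1% formaldehyde, proximity-ligated using BsaI/T4 ligase for 1 h at 37 °C, PCR-amplified and read on an Illumina NextSeq500. Each hexamer's frequency of reads for a factor, divided by the matching frequency for the tag-only sample, gives the binding signal.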
# ELF1 = ELF1 (Homo sapiens, UniProt P32519 1-619)
# Chain of ELF1 (P32519 whole entry): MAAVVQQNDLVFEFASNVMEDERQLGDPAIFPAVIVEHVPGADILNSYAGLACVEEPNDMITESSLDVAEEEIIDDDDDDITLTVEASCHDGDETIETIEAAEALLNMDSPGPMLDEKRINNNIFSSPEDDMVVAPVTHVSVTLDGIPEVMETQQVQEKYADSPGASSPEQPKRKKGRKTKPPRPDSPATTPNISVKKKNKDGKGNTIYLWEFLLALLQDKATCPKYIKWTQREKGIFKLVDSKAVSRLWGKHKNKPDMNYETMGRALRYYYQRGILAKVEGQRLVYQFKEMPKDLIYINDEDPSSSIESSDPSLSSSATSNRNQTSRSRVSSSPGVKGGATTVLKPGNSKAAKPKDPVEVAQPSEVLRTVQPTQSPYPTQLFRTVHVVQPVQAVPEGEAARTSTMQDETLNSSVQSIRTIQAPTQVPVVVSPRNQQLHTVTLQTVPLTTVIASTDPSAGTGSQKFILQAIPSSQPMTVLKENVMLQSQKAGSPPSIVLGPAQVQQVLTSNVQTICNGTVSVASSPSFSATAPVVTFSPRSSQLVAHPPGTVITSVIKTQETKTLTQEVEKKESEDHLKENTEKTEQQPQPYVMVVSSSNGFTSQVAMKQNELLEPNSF
# Procedure, shortened: as §1
# EHF = molecular target: T2, EHF (Homo sapiens, UniProt Q9NZC4 1-300)
# T2 sequence: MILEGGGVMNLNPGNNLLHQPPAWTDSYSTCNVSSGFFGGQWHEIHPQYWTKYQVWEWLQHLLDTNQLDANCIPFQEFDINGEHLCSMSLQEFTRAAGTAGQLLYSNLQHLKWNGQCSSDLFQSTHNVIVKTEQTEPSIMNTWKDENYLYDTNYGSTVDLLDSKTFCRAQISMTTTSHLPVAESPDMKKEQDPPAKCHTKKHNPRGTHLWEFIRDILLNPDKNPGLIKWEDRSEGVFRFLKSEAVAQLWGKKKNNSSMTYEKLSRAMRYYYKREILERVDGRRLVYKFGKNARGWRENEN
# Procedure, shortened: as §1
# SPIC = molecular target: T3, SPIC (Homo sapiens, UniProt Q8N5J4 1-248)
# T3 sequence: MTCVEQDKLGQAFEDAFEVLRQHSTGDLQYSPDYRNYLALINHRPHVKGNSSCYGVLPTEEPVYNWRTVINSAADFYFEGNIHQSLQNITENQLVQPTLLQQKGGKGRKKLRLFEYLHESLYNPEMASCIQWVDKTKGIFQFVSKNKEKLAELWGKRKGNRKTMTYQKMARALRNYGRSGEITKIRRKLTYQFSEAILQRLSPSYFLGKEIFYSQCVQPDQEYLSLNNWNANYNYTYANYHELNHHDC
# Procedure, shortened: as §1
# ELF3 = molecular target: T4, ELF3 (Homo sapiens, UniProt P78545 1-371)
# T4 sequence: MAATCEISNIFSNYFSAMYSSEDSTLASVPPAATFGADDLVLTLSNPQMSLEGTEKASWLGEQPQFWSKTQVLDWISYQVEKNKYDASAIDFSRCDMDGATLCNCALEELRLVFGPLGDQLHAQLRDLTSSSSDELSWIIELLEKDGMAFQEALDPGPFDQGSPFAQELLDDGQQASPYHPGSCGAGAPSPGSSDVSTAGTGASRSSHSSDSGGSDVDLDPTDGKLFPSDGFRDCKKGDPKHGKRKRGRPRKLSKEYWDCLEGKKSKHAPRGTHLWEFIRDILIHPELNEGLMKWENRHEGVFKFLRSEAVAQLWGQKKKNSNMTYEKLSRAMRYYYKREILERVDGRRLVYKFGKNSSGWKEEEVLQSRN
# Procedure, shortened: as §1
# ERF = molecular target: T5, ERF (Homo sapiens, UniProt P50548 1-548)
# T5 sequence: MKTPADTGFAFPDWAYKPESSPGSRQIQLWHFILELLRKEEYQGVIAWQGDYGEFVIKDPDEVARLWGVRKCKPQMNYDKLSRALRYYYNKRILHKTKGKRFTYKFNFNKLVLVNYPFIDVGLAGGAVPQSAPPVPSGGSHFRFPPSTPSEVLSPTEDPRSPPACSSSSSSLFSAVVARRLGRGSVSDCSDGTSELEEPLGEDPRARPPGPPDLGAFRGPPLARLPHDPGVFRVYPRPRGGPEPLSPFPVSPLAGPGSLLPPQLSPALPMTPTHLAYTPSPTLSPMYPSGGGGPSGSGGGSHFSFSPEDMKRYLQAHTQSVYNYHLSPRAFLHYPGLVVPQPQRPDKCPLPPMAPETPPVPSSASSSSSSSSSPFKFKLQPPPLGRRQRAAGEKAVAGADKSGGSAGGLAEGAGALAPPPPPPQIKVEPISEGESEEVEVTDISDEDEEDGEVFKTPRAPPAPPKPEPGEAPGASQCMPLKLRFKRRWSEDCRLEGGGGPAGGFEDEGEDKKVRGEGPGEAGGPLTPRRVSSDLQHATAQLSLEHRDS
# Procedure, shortened: as §1
# ETS2 = molecular target: T6, ETS2 (Homo sapiens, UniProt P15036 1-469)
# T6 sequence: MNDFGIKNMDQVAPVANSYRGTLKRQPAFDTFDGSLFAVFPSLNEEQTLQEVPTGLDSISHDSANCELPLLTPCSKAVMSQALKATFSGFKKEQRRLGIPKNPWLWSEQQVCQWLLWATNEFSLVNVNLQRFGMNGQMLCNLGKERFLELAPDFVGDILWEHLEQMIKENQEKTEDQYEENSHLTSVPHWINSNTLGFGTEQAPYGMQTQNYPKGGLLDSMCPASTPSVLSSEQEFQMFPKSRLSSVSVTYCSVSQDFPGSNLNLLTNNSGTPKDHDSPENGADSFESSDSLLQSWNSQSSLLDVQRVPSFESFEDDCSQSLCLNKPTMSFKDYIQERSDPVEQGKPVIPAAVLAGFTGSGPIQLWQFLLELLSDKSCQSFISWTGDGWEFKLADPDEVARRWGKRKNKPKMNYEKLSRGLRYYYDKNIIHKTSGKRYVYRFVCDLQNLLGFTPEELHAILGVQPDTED
# Procedure, shortened: as §1
# ETV2 = molecular target: T7, ETV2 (Homo sapiens, UniProt O00321 1-342)
# T7 sequence: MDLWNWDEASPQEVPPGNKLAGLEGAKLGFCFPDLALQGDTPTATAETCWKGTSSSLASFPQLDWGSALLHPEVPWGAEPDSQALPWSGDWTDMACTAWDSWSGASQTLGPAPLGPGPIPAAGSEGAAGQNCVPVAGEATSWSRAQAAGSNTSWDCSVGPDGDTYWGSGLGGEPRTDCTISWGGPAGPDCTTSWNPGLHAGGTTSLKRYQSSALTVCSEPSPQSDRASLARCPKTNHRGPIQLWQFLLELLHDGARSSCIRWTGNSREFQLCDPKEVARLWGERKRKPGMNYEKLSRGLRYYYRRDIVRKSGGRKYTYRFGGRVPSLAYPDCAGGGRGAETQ
# Procedure, shortened: as §1
# ETV7 = molecular target: T8, ETV7 (Homo sapiens, UniProt Q9Y603 1-341)
# T8 sequence: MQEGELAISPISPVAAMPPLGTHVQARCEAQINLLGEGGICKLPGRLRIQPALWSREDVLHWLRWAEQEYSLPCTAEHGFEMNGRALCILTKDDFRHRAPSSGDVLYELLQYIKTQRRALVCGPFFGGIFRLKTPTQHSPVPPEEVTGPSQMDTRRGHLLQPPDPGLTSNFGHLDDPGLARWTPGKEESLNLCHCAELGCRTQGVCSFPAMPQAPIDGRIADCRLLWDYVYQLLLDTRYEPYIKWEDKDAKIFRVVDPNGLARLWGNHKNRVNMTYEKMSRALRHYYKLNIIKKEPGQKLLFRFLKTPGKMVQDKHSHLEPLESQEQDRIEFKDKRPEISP
# Procedure, shortened: as §1
# ELK4 = molecular target: T9, ELK4 (Homo sapiens, UniProt P28324-2 1-405)
# T9 sequence: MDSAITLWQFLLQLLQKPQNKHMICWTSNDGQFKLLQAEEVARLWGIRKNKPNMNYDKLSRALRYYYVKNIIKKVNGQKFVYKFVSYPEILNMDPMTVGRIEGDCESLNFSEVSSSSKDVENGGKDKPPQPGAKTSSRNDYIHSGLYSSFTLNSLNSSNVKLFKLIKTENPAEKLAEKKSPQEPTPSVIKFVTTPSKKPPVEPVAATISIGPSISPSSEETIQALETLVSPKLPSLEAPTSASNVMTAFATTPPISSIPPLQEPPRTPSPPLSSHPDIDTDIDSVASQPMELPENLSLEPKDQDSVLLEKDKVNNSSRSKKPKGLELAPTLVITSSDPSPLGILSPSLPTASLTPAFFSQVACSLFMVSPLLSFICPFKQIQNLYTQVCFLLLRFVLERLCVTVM
# Procedure, shortened: as §1
sequence,measurement,setting,value
CAGCAC,binding signal,GABPA,"1.03 fold enrichment (6-mer frequency, TF over GST control)"
same,binding signal,ELF1,"1.02 fold enrichment (6-mer frequency, TF over GST control)"
same,binding signal,EHF,"1 fold enrichment (6-mer frequency, TF over GST control)"
same,binding signal,SPIC,"1.11 fold enrichment (6-mer frequency, TF over GST control)"
same,binding signal,ELF3,"1.02 fold enrichment (6-mer frequency, TF over GST control)"
same,binding signal,ERF,"1.04 fold enrichment (6-mer frequency, TF over GST control)"
same,binding signal,ETS2,"1 fold enrichment (6-mer frequency, TF over GST control)"
GTGCCG,binding signal,SPIC,"1.03 fold enrichment (6-mer frequency, TF over GST control)"
same,binding signal,ETV2,"1.01 fold enrichment (6-mer frequency, TF over GST control)"
GTAGTA,binding signal,SPIC,"1 fold enrichment (6-mer frequency, TF over GST control)"
same,binding signal,ETV7,"1.01 fold enrichment (6-mer frequency, TF over GST control)"
CGCTGT,binding signal,ELF1,"1.01 fold enrichment (6-mer frequency, TF over GST control)"
same,binding signal,SPIC,"1.1 fold enrichment (6-mer frequency, TF over GST control)"
same,binding signal,ELK4,"1.04 fold enrichment (6-mer frequency, TF over GST control)"
same,binding signal,ETV2,"1.01 fold enrichment (6-mer frequency, TF over GST control)"
same,binding signal,ERF,"1.12 fold enrichment (6-mer frequency, TF over GST control)"
GTTCGT,binding signal,SPIC,"1.12 fold enrichment (6-mer frequency, TF over GST control)"
same,binding signal,ETV2,"1.05 fold enrichment (6-mer frequency, TF over GST control)"
same,binding signal,ERF,"1.12 fold enrichment (6-mer frequency, TF over GST control)"
